Inconclusive results are not listed. Values without a mark were called inactive. Active and inactive are the calls of the source. Calls follow the shape of the dose curve; as a rule, active = well fitted cell-killing curve with a large enough effect; inconclusive = small, poorly fitted or top-dose-only effect, or effect the other way; inactive = no such curve, though single readings can be large or run the other way.

Potency data for 14 compounds are collected here from PubChem BioAssay (NCATS).

Experiment [1] in a line: Quantitative High-Throughput drug screen in 47 multiple myeloma cell lines against the NCATS MIPE library collection: U266_ATCC cell viability assay (AID 1919864). Also: nearly all actives have a fitted effect of over 35% in size. In outline: (§1)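 500 cells/well per myeloma line exposed to pinned MIPE 4.0 compounds for 48 h at 37 °C, 5% CO2. Viability read as ATP by CellTiter-Glo luminescence, normalised to DMSO-only (100%) and media-only (0%) wells.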

Experiment [2] can be described thus: Quantitative High-Throughput drug screen in 47 multiple myeloma cell lines against the NCATS MIPE library collection: XG6_PLB cell viability assay (AID 1919865). Also: nearly all actives have a fitted effect of over 40% in size. In outline: as §1
Experiment [3] in a line: Quantitative High-Throughput drug screen in 47 multiple myeloma cell lines against the NCATS MIPE library collection: XG1_PLB cell viability assay (AID 1919866). Also: nearly all actives have a fitted effect of over 35% in size. In outline:
as §1

A short description of experiment [4]: Quantitative High-Throughput drug screen in 47 multiple myeloma cell lines against the NCATS MIPE library collection: UTMC2_PLB cell viability assay (AID 1919868). Also: nearly all actives have a fitted effect of over 55% in size. In outline: as §1
The nature of experiment [5]: Quantitative High-Throughput drug screen in 47 multiple myeloma cell lines against the NCATS MIPE library collection: PE2_PLB cell viability assay (AID 1919869). Also: nearly all actives have a fitted effect of over 35% in size. In outline:
as §1

A short description of experiment [6]: Quantitative High-Throughput drug screen in 47 multiple myeloma cell lines against the NCATS MIPE library collection: PCM6_Riken cell viability assay (AID 1919870). Also: nearly all actives have a fitted effect of over 30% in size. In outline:
as §1

Experiment [7] in a line: Quantitative High-Throughput drug screen in 47 multiple myeloma cell lines against the NCATS MIPE library collection: RPMI8226_ATCC cell viability assay (AID 1919871). Also: nearly all actives have a fitted effect of over 30% in size. In outline:
as §1

The nature of experiment [8]: Quantitative High-Throughput drug screen in 47 multiple myeloma cell lines against the NCATS MIPE library collection: OPM2_DSMZ cell viability assay (AID 1919872). Also: nearly all actives have a fitted effect of over 30% in size. In outline:
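CellTiter-Glo luminescence (ATP) after 48 h compound exposure, 37C/5% CO2; 500 cells/well; MIPE 4.0 approved/investigational drugs pinned in; DMSO = 100%, media only = 0% viability.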

The nature of experiment [9]: Quantitative High-Throughput drug screen in 47 multiple myeloma cell lines against the NCATS MIPE library collection: VP6_DJ cell viability assay (AID 1919867). Also: nearly all actives have a fitted effect of over 40% in size. In outline: as §1
A short description of experiment [10]: Quantitative High-Throughput drug screen in 47 multiple myeloma cell lines against the NCATS MIPE library collection: KMS11_JCRBsus cell viability assay (AID 1919873). Also: nearly all actives have a fitted effect of over 50% in size. In outline: as §1
Experiment [11] can be described thus: Quantitative High-Throughput drug screen in 47 multiple myeloma cell lines against the NCATS MIPE library collection: KMS28BM_JCRB cell viability assay (AID 1919874). Also: nearly all actives have a fitted effect of over 35% in size. In outline:
as §1
Potency is read from the fitted curve at half-maximal effect.

As to `CC[N+](CC)(CC)CCOc1cccc(OCC[N+](CC)(CC)CC)c1OCC[N+](CC)(CC)CC`, the Potency entry in [1], in [2], in [3], in experiment [4], in experiment [5] and in experiment [6] was “inactive” each time. Further, the Potency result in experiment [7] was “inactive”. For the same compound, the Potency in [8] is 0.118 µM (active).

For the compound `COc1ccccc1OCC(O)CN1CCN(CC(=O)Nc2c(C)cccc2C)CC1` (configuration not stated), the Potency entry in experiment [1], in experiment [2], in [3], in experiment [9], in experiment [5] and in experiment [8] was “inactive” throughout. The Potency entry in experiment [10] and in experiment [11] was “inactive” in each case.

For `COc1ccc2c(c1)c(CC(=O)O)c(C)n2C(=O)c1ccc(Cl)cc1`, the Potency in experiment [1] was 18.7 µM (active); in [2], 18.7 µM (active); in experiment [3] it was 5.26 µM (active); in experiment [9], 20.9 µM (active). The Potency result in experiment [5], in experiment [7], in experiment [10] and in experiment [11] was “inactive” throughout.

As for `COc1cc2nc(N3CCN(C(=O)c4ccco4)CC3)nc(N)c2cc1OC`, the Potency in experiment [1] is 18.7 µM (active); in experiment [2] it was 7.43 µM (active); in experiment [3], 8.33 µM (active); in [9] it was 10.5 µM (active); in experiment [4] it was 11.8 µM (active); in experiment [5], 10.5 µM (active). The Potency in [6] is 7.43 µM (active); in experiment [10], 13.2 µM (active); in [11] it was 10.5 µM (active).

Turning to `CN(C)CCCN1c2ccccc2CCc2ccc(Cl)cc21`, the Potency in [1] was 0.526 µM (active); in experiment [2] it was 0.372 µM (active); in [3], 0.372 µM (active); in experiment [9] it was 0.935 µM (active); in experiment [4], 0.833 µM (active); in experiment [5], 2.64 µM (active). The Potency in experiment [6] was 0.469 µM (active); in experiment [7] it was 16.6 µM (active); in [10], 20.9 µM (active); in experiment [11], 20.9 µM (active).

In the case of `Cc1ccccc1N1C(=O)c2cc(S(N)(=O)=O)c(Cl)cc2NC1C` (configuration not stated), the Potency is 3.72 µM (active) in [1], 5.9 µM (active) in [6] and 7.43 µM (active) in [7]. For the same compound, the Potency entry in experiment [2], in [3], in experiment [5], in experiment [8], in experiment [10] and in [11] was “inactive” throughout.

Take `O=C1c2c(O)ccc(O)c2C(=O)c2c(NCCNCCO)ccc(NCCNCCO)c21`: the Potency in experiment [1] was 1.05 µM (active); in experiment [2], 0.118 µM (active); in experiment [3], 0.332 µM (active); in [9], 0.662 µM (active); in experiment [5], 0.166 µM (active); in [6], 0.935 µM (active). For the same compound, the Potency is 4.69 µM (active) in experiment [7], 3.32 µM (active) in experiment [8], 1.48 µM (active) in experiment [10] and 0.662 µM (active) in experiment [11].

In the case of `O=C(C1CCCCC1)N1CC(=O)N2CCc3ccccc3C2C1` (configuration not stated), the Potency result in [1], in [9], in [8], in [10] and in experiment [11] was “inactive” each time. For the same compound, the Potency in [2] is 20.9 µM (active); in experiment [3] it was 16.6 µM (active).

Regarding `CS(=O)(=O)CCNCc1ccc(-c2ccc3ncnc(Nc4ccc(OCc5cccc(F)c5)c(Cl)c4)c3c2)o1`, the Potency in experiment [1] is 5.9 µM (active); in experiment [2], 0.001 µM (active); in experiment [3] it was 0.0187 µM (active); in experiment [9], 1.66 µM (active); in experiment [4], 1.18 µM (active); in [5], 1.66 µM (active). For the same compound, the Potency in experiment [6] was 1.18 µM (active); in experiment [7] it was 26.4 µM (active); in experiment [8], 16.6 µM (active); in [10], 20.9 µM (active).

On to `OCCN(CCO)c1nc(N2CCCCC2)c2nc(N(CCO)CCO)nc(N3CCCCC3)c2n1`, for which the Potency in experiment [1] was 23.5 µM (active); in [2], 18.7 µM (active); in experiment [3] it was 23.5 µM (active); in [9] it was 23.5 µM (active); in experiment [4], 20.9 µM (active); in [10], 16.6 µM (active). In addition, the Potency in [11] is 16.6 µM (active).

`NC(=O)NO`: the Potency is 2.64 µM (active) in [1]; 2.35 µM (active) in [2]; 9.35 µM (active) in experiment [3]; 1.05 µM (active) in experiment [9]; 1.66 µM (active) in experiment [4]; 3.32 µM (active) in [5]. Besides, the Potency in experiment [6] was 2.35 µM (active); in [7], 3.72 µM (active); in [10], 0.526 µM (active); in experiment [11], 0.935 µM (active).

Consider `CN1CCN(CCCN2c3ccccc3Sc3ccc(Cl)cc32)CC1`, for which the Potency is 18.7 µM (active) in [1]; 14.8 µM (active) in experiment [2]; 14.8 µM (active) in experiment [3]; 10.5 µM (active) in experiment [9]; 23.5 µM (active) in [4]; 23.5 µM (active) in experiment [5]. For the same compound, the Potency was 8.33 µM (active) in experiment [6], 14.8 µM (active) in [10] and 20.9 µM (active) in experiment [11]. The Potency entry in experiment [8] is “inactive”.

`CN(Cc1cnc2nc(N)nc(N)c2n1)c1ccc(C(=O)N[C@@H](CCC(=O)O)C(=O)O)cc1`: the Potency in experiment [1] is 0.148 µM (active); in experiment [2], 0.0469 µM (active); in experiment [3] it was 0.0372 µM (active); in [9] it was 0.0662 µM (active); in experiment [4], 0.166 µM (active); in [5], 0.187 µM (active). Moreover, the figures for the Potency in experiment [6] and in experiment [10] were 0.105 µM (active) and 0.0935 µM (active), respectively.

Consider `Cc1cc(C(C)(C)C)c(O)c(C)c1CC1=NCCN1`, for which the Potency result in experiment [1], in experiment [2], in experiment [3], in experiment [9], in [5] and in experiment [6] was “inactive” throughout. For the same compound, the Potency result in experiment [10] and in [11] was “inactive” throughout.
